Each structure is given as a SMILES string. Several values for one entry are separate records, joined by “and”; a condition that tells them apart may be missing. Equal values may be shown once. Records with an inconclusive call do not appear. Some compounds were tested as several samples or in several runs, with calls that do not always agree. Activity calls are given as the source filed them. The calls were made as follows, unless noted: active = hit-call score of the fitted dose curve at least 0.9, where 1 is the maximum; inconclusive = response in the unintended direction; inactive = score below 0.9.

As a reminder, the AC50 is the midpoint of the concentration-response curve, whichever way the signal moves.

The target of test [1] is Androgen receptor (Homo sapiens) (UniProt P10275). Nature of the test: ATG_AR_TRANS: Attagene TRANS-FACTORIAL HepG2 Assay for human Androgen Receptor (AR) (AID 2282973). Particulars: HepG2 Attagene TRANS-FACTORIAL AR reporter transcription. Summed up: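 Steps: transfect HepG2 with multiple GAL4-UAS reporter transcription units (TRANS format, exogenous NR-Gal4 protein); dose 24 h; isolate RNA, reverse-transcribe, PCR-amplify, FAM-label, HpaI-digest; resolve by capillary electrophoresis. Positive direction vs DMSO.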
Chain of Androgen receptor (Homo sapiens) (P10275 whole entry, looked up, the tested form may be a part): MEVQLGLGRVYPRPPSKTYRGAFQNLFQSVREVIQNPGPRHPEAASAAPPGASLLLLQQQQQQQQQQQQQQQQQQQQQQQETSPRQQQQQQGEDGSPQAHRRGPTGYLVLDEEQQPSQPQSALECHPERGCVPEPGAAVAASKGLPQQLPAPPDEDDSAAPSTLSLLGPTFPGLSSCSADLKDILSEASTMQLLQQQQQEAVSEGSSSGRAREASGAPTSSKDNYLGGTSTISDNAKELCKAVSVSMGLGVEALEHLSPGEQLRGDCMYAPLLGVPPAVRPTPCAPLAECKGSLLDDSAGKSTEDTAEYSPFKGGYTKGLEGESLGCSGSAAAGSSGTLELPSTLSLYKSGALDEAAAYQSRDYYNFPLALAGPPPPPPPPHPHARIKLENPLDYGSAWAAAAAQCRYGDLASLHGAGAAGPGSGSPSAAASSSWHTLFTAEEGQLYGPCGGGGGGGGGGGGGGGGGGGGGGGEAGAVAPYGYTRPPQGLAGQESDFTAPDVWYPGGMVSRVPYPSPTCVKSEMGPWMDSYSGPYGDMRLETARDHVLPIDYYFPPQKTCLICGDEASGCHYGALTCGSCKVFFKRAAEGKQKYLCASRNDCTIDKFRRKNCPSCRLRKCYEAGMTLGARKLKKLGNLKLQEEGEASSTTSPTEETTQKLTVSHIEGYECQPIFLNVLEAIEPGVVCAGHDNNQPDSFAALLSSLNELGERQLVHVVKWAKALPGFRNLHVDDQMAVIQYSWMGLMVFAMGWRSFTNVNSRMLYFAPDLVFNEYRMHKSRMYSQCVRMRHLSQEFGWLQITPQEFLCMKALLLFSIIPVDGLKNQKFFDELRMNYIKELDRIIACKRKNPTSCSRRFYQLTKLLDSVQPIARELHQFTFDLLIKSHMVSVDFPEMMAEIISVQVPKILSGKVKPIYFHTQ

The nature of test [2]: Tanguay_ZF_120hpf_MUSC: Oregon State University Tanguay Lab 120 Hour Post-fertilization zebrafish Assay for Muscle Malformation (AID 2284401; active = hit-call score of the fitted dose curve at least 0.9, where 1 is the maximum; inactive = score below 0.9). The method, boiled down: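 Scored as a binary brightfield endpoint at 120 hpf, fitted versus DMSO. Single dechorionated wild-type (Tropical 5D) zebrafish embryos per well, statically exposed at 28C from 6 hpf onward with final DMSO 0.64%.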

Test [3] deals with Cytochrome P450 2C18 (Homo sapiens) (UniProt P33260). Nature of the test: NVS_ADME_hCYP2C18: NovaScreen (NVS) CYP450-related Enzyme Activity (ADME) Assay for human CYP2C18 (AID 2283103; active = hit-call score of the fitted dose curve at least 0.9, where 1 is the maximum; inactive = score below 0.9). The method, boiled down:
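Enzyme activity measured by fluorescence 0.5 h after compound addition, using recombinant CYP2C18 and a specific substrate. Actives from duplicate 10 uM screening were retested in concentration series (top 20 uM); acetonitrile served as negative baseline.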

The test system of another test is rat CYP2B1, gene 24300. Nature of the test: NVS_ADME_rCYP2B1: NovaScreen (NVS) CYP450-related Enzyme Activity (ADME) Assay for rat CYP2B1 (AID 2283117). The method, boiled down:
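Cell-free fluorescence enzyme assay, recombinant rat CYP2B1, 0.75 h after dosing. Single-concentration duplicates at 10 uM preceded concentration series (max 20 uM) for actives; acetonitrile as negative-control baseline.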

The target of test [4] is human Protein Tyrosine Phosphatase Non-receptor Type 2 (PTPN2), PTPN2 (gene 5771) (UniProt P17706). Nature of the test: NVS_ENZ_hPTPN2: NovaScreen (NVS) Enzymatic Assay for human Protein Tyrosine Phosphatase Non-receptor Type 2 (PTPN2) (AID 2283207). The method, boiled down:
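Activity measured as fluorescence after mobility-shift separation of substrate and product, 1 h after compound. Duplicate single-point 25 uM primary testing, concentration series for actives; inhibition scored as signal loss relative to DMSO baseline.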

Test [5] has as its target human CYP2C8, CYP2C8 (gene 1558) (UniProt P10632). Nature of the test: NVS_ADME_hCYP2C8: NovaScreen (NVS) CYP450-related Enzyme Activity (ADME) Assay for human CYP2C8 (AID 2283104; active = hit-call score of the fitted dose curve at least 0.9, where 1 is the maximum; inactive = score below 0.9). The method, boiled down:
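Fluorescence readout of substrate turnover by recombinant CYP2C8 after 0.5 h, baseline acetonitrile. Single-concentration duplicate screen at 10 uM preceded singleton concentration series (max 20 uM) for compounds passing the inhibition threshold.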

For test [6], the target named is rat CYP2C12, Cyp2c12 (gene 25011) (UniProt P11510). Nature of the test: NVS_ADME_rCYP2C12: NovaScreen (NVS) CYP450-related Enzyme Activity (ADME) Assay for rat CYP2C12 (AID 2283119). Summed up: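 Fluorescent-substrate turnover by recombinant rat CYP2C12, measured at 0.5 h, normalized to acetonitrile vehicle. Chemicals screened first at a single 10 uM concentration in duplicate, with concentration series for actives.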
Chain of rat CYP2C12, Cyp2c12 (gene 25011) (P11510 whole entry, looked up): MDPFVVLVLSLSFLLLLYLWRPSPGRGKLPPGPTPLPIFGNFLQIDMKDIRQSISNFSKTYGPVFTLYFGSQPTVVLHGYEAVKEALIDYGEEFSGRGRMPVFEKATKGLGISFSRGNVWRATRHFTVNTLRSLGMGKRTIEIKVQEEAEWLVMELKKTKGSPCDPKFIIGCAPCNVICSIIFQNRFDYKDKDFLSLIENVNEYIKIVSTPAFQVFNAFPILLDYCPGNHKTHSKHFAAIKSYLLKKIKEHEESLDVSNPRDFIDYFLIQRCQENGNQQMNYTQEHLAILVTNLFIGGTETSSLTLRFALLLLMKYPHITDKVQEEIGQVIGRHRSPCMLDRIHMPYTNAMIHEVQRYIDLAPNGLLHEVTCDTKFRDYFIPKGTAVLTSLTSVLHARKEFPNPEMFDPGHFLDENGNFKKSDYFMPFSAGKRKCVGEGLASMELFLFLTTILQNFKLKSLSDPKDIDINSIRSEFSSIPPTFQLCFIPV

The target in test [7] is rat CYP2D1, Cyp2d1 (gene 266684) (UniProt P10633). Nature of the test: NVS_ADME_rCYP2D1: NovaScreen (NVS) CYP450-related Enzyme Activity (ADME) Assay for rat CYP2D1 (AID 2283122). Summed up: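 Rat CYP2D1 enzyme activity measured by fluorescence intensity in a cell-free format, 0.75 h post-dosing, acetonitrile as negative control. Screening at 10 uM in duplicate, with actives followed in concentration series up to 20 uM.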
Chain of rat CYP2D1, Cyp2d1 (gene 266684) (P10633 whole entry, looked up): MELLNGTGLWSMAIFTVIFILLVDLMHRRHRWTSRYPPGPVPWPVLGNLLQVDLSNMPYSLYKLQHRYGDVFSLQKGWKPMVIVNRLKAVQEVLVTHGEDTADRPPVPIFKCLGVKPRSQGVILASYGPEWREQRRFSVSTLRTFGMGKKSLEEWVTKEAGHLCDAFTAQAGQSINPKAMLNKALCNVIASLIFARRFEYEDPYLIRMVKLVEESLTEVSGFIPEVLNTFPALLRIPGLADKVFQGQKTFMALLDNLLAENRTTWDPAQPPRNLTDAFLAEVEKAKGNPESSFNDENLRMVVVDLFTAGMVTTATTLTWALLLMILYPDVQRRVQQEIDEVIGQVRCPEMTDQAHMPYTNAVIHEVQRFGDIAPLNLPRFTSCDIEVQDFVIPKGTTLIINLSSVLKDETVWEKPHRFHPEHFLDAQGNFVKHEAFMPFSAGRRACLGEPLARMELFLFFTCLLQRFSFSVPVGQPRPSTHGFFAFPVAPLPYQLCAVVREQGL

For test [8], the target named is Norway rat Vesicular Monoamine Transporter (VMAT2), neurotransmitter transporter, Slc18a2 (gene 25549) (UniProt Q01827). Nature of the test: NVS_TR_rVMAT2: NovaScreen (NVS) Transporter Assay for Norway rat Vesicular Monoamine Transporter (VMAT2), neurotransmitter transporter (AID 2283376).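 Also: actives lower the bound radioligand signal below the DMSO level.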 The method, boiled down:
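Binding endpoint from rat forebrain tissue, cell-free; 1 h incubation; filtered radioligand counted; 25 uM duplicate primary then dose series; DMSO negative control.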

Test [9] has as its target Cellular tumor antigen p53 (Homo sapiens) (UniProt P04637). Nature of the test: TOX21_p53_BLA_p2_ratio: Tox21 HCT-116 p53 Agonism Beta-lactamase Assay, Ratio, Phase 2 (AID 2283592). Summed up: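 Plated HCT116 p53-bla cells (4000/well) received compound after 5 h, then 16 h at 37C/5% CO2. CCF4-AM added, 2 h RT. Ratio of 460 to 530 nm emission taken as the p53 reporter signal.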

Test [10] shares this target. Nature of the test: TOX21_p53_BLA_p3_ratio: Tox21 HCT-116 p53 Agonism Beta-lactamase Assay, Ratio, Phase 3 (AID 2283596). Summed up: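 Cells were seeded at 4000/well, rested 5 h at 37C, then dosed with DMSO compound solutions (217-fold dilution) for 16 h. CCF4-AM substrate was loaded for 2 h at room temperature, and the 460/530 nm emission ratio was fitted for gain of signal versus DMSO.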

Test [11] shares this target. Nature of the test: TOX21_p53_BLA_p5_ratio: Tox21 HCT-116 p53 Agonism Beta-lactamase Assay, Ratio, Phase 5 (AID 2283599). The method, boiled down:
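HCT-116 cells carrying a p53-inducible beta-lactamase reporter were seeded at 4000 cells/well and dosed after 5 h with compound in DMSO (217-fold dilution). After 16 h at 37C, CCF4-AM substrate was added for 2 h, and the 460/530 nm emission ratio was scored as gain-of-signal versus DMSO.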

For test [12] the target is unchanged. Nature of the test: TOX21_p53_BLA_p4_ratio: Tox21 HCT-116 p53 Agonism Beta-lactamase Assay, Ratio, Phase 4 (AID 2283601). The method, boiled down:
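HCT116 cells carrying an inducible beta-lactamase reporter were plated at 4000 cells/well, rested 5 h, then exposed to compounds in DMSO (217-fold dilution) for 16 h at 37C. CCF4-AM substrate was loaded 2 h at room temperature; 460/530 nm emission ratio scored gain-of-signal versus DMSO.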

A short description of test [13]: ATG_M_32_XSP2: Attagene TRANS-FACTORIAL Multi-Species (XSP2) HepG2 Assay for M19 Transcription Factor (Internal Marker) (AID 2283826). The method, boiled down:
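Transfected HepG2 (multiplexed GAL4-UAS reporters), 24 h chemical exposure, 3 nM 6-alpha-fluorotestosterone + 1.5 nM norgestrel added. RNA → oligo(dT) RT → PCR → 6-FAM primer extension → HpaI cut → CE. Fitted upward vs DMSO.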

Test [14] deals with human CYP4F12, CYP4F12 (gene 66002) (UniProt Q9HCS2). Nature of the test: NVS_ADME_hCYP4F12: NovaScreen (NVS) CYP450-related Enzyme Activity (ADME) Assay for human CYP4F12 (AID 2283111). The method, boiled down: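 Recombinant enzyme with a fluorescent substrate, signal read at 0.5 h post-dose; activity loss analysed relative to acetonitrile. Compounds first run in duplicate at 10 uM, with follow-up concentration-response testing of actives.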
Chain of human CYP4F12, CYP4F12 (gene 66002) (Q9HCS2 whole entry, looked up): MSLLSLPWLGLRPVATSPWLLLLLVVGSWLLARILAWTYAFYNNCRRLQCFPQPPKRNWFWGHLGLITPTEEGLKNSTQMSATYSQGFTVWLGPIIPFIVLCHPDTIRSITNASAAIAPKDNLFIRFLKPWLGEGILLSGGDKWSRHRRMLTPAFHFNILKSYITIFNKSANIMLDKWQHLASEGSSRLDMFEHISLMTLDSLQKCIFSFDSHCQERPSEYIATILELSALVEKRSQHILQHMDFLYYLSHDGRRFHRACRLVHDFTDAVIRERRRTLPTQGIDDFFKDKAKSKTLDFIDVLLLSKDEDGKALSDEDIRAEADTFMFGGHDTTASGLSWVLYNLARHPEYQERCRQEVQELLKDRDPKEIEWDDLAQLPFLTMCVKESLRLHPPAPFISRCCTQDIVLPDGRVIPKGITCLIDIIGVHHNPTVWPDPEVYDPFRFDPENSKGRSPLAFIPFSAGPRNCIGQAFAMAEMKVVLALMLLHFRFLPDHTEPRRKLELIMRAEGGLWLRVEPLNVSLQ

Test [15] concerns the target human Raf-1 Proto-Oncogene, serine/threonine Kinase (RAF1), RAF1 (gene 5894) (UniProt P04049). Nature of the test: NVS_ENZ_hRAF1: NovaScreen (NVS) Enzymatic Assay for human Raf-1 Proto-Oncogene, serine/threonine Kinase (RAF1) (AID 2283216). The method, boiled down:
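Single-point screening at 25 uM (duplicate), followed by singleton concentration-response to 50 uM maximum for chemicals exceeding threshold. Enzyme activity from fluorescent substrate-product mobility-shift separation after 1 h, relative to DMSO.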

Chain of Cellular tumor antigen p53 (Homo sapiens) (P04637 whole entry, looked up): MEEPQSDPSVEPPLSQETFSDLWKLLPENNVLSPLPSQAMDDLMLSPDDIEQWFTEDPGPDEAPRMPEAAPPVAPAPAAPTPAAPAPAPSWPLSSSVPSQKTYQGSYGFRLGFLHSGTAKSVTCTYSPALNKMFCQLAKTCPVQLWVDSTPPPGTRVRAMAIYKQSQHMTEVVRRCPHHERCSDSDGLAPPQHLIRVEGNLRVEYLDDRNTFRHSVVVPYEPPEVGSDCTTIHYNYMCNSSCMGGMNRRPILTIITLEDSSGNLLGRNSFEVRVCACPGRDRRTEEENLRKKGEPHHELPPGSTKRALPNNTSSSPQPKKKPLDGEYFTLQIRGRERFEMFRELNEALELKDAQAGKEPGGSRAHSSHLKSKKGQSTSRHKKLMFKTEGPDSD
Chain of Cytochrome P450 2C18 (Homo sapiens) (P33260 whole entry, looked up): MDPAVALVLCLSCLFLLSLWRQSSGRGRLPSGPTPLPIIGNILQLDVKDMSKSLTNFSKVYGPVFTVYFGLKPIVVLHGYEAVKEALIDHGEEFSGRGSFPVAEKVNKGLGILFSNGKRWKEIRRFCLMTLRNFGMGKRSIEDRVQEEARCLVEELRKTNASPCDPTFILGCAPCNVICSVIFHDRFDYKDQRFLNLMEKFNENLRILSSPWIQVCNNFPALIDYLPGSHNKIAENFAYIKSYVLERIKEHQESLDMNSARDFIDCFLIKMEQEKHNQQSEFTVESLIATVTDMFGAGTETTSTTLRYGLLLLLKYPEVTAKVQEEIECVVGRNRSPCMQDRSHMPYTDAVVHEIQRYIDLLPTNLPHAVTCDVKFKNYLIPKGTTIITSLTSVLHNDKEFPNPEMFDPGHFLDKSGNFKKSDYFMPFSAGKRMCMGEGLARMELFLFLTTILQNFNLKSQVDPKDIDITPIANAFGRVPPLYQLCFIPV
Chain of human Protein Tyrosine Phosphatase Non-receptor Type 2 (PTPN2), PTPN2 (gene 5771) (P17706 whole entry, looked up): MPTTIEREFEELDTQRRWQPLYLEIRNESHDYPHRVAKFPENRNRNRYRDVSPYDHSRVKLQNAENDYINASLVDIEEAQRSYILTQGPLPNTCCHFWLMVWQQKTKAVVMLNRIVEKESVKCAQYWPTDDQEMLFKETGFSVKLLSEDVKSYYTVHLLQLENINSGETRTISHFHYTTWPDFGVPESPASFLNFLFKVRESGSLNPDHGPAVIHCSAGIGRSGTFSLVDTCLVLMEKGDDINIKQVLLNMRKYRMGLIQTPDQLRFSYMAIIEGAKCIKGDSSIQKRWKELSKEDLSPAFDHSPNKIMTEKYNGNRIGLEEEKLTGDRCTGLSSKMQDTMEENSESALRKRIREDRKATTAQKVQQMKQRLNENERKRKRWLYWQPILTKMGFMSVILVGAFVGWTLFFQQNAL
Chain of Norway rat Vesicular Monoamine Transporter (VMAT2), neurotransmitter transporter, Slc18a2 (gene 25549) (Q01827 whole entry, looked up): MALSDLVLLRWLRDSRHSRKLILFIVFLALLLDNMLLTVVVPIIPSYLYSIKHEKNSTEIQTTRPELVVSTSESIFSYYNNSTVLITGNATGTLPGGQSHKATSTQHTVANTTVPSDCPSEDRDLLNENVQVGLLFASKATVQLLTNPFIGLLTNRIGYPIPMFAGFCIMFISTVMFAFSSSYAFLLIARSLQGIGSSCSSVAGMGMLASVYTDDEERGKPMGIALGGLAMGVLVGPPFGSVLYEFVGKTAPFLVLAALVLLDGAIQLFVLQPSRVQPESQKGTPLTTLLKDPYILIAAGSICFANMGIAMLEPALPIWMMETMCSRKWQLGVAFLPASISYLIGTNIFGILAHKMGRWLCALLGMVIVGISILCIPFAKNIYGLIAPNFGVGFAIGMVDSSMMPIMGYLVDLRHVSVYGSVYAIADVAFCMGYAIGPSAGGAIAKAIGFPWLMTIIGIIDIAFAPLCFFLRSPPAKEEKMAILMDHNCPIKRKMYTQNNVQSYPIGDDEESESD
Chain of human Raf-1 Proto-Oncogene, serine/threonine Kinase (RAF1), RAF1 (gene 5894) (P04049 whole entry, looked up): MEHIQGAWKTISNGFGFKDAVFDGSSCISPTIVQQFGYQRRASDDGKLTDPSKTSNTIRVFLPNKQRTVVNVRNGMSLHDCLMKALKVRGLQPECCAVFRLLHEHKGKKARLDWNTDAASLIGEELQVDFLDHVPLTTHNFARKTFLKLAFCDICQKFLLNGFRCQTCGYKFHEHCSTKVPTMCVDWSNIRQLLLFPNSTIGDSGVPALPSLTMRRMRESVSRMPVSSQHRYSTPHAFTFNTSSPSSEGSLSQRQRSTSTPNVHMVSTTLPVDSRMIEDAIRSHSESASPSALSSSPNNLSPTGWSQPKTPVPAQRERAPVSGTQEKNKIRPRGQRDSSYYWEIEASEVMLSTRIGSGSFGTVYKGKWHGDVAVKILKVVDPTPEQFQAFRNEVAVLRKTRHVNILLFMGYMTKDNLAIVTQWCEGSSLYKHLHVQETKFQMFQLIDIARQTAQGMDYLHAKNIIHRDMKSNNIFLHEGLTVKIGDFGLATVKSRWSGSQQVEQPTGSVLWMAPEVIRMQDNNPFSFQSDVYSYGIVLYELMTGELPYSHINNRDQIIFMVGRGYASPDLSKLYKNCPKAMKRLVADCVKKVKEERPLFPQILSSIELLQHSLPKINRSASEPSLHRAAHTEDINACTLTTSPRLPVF

For `O=S(=O)(O)CCC(F)(F)C(F)(F)C(F)(F)C(F)(F)C(F)(F)C(F)(F)C(F)(F)C(F)(F)F`, the call in test [1] and in [2] was inactive.

Turning to `NC(=O)C(F)(F)C(F)(F)C(F)(F)C(F)(F)C(F)(F)C(F)(F)C(F)(F)F`, the molecule was called inactive in test [1] and in test [2].

As for `NCC(F)(F)C(F)(F)C(F)(F)C(F)(F)F`, the result in [1] and in test [2] was inactive.

For the molecule `O=C(O)C(F)(F)C(F)(F)C(F)(F)C(F)(F)C(F)(F)C(F)(F)C(F)(F)C(F)(F)C(F)(F)C(F)(F)C(F)(F)C(F)(F)C(F)(F)F`, the call in test [1] and in [2] was inactive.

In the case of `OCCC(F)(F)C(F)(F)C(F)(F)C(F)(F)F`, the result in test [1] and in test [2] was inactive.

Consider `NS(=O)(=O)C(F)(F)C(F)(F)C(F)(F)C(F)(F)C(F)(F)C(F)(F)F`, for which the molecule was classed as inactive in test [1] and in test [2].

Turning to `C[N+](C)(C)CCCNS(=O)(=O)C(F)(F)C(F)(F)C(F)(F)C(F)(F)C(F)(F)C(F)(F)C(F)(F)C(F)(F)F`, the call in [1] and in test [2] was inactive.

Turning to `O=S(=O)(OCCOC(F)(F)F)C(F)(F)F`, the call in [1] and in [2] was inactive.

With `O=P(O)(O)OCCC(F)(F)C(F)(F)C(F)(F)C(F)(F)C(F)(F)C(F)(F)F`, the call in test [1] and in [2] was inactive.

Turning to `CN(CCO)S(=O)(=O)C(F)(F)C(F)(F)C(F)(F)C(F)(F)C(F)(F)C(F)(F)C(F)(F)C(F)(F)F`, the call in test [1] and in test [2] was inactive.

For the molecule `CC(=O)O[C@]1(C(C)=O)CC[C@H]2[C@@H]3C=C(Cl)C4=CC(=O)[C@@H]5C[C@@H]5[C@]4(C)[C@H]3CC[C@@]21C`, in test [3], the AC50 is 6.86 µM (active) and the molecule was called inactive. Besides, in the test on rat CYP2B1, gene 24300, the molecule was called inactive.

With `C[Si](C)(C)C(F)(F)C(F)(F)C(F)(F)F`, the result in [1] and in test [2] was inactive.

Take `FC(F)C(F)(F)COCC1CO1` (centres undefined): the molecule was classed as inactive in test [1] and in test [2].

In the case of `NC(=O)C(F)(F)C(F)(F)C(F)(F)C(F)(F)F`, the outcome in [1] and in [2] was inactive.

For the molecule `OCC(F)(F)C(F)(F)C(F)(F)C(F)(F)C(F)(F)C(F)F`, the molecule was classed as inactive in [1] and in test [2].

Regarding `CCOC(=O)NCCOc1ccc(Oc2ccccc2)cc1`, the AC50 in test [3] is 4.5 µM (active). Besides, the call in test [4] was inactive.

As for `FC(F)(F)C(F)(F)C(F)(F)C(F)(F)C(F)(F)C(F)(F)C(F)(F)C(F)(F)F`, the result in test [1] and in test [2] was inactive.

In the case of `C=CCOC(Cn1ccnc1)c1ccc(Cl)cc1Cl` (centres undefined), the AC50 in [3] is 0.427 µM (active); in [5], 6.22 µM (active); in the test with rat CYP2B1, gene 24300, 0.0108 µM (active); in test [6], 2.13 µM (active); in [7], 3.58 µM (active); in test [8] it was 12 µM (active). In addition, the AC50 in test [9] was 76.1 µM (active) and 72.5 µM (active); in [10], 83 µM (active) and 73.3 µM (active); in test [11], 79.4 µM (active) and 77.2 µM (active); in [12], 80.8 µM (active) and 83.9 µM (active). Moreover, the outcome in test [9], in test [10], in test [11], in test [12] and in test [13] was inactive.

On to `OCC(O)CC(F)(F)C(F)(F)C(F)(F)C(F)(F)F` (centres undefined), for which the result in [1] and in [2] was inactive.

`Nc1nc(Cl)nc2c1ncn2[C@H]1C[C@H](O)[C@@H](CO)O1`: in test [14], the result was inactive.

Consider `CCCCCOC(=O)COc1cc(N2C(=O)C3=C(CCCC3)C2=O)c(F)cc1Cl`, for which the molecule was classed as inactive in test [3].

Take `CC(C)(C)[C@@H](O)[C@@H](Cc1ccc(Cl)cc1)n1cncn1`: the AC50 in test [3] was 5.35 µM (active); in the test with rat CYP2B1, gene 24300, 1.35 µM (active); in test [6] it was 5.82 µM (active); in [7] it was 5.84 µM (active). Besides, the outcome in test [15] was inactive.

Values taken from PubChem BioAssay (EPA / NIEHS).
